# Measurements taken from PubChem BioAssay AID485344 (National Center for Advancing Translational Sciences (NCATS), 2010).
# About 6,900 (2%) of roughly 340,000 compounds were called active. Rule as the data show it: active = inhibition above about 30%; inactive = below that, where a call was filed. Shown is part of a subset that was picked to be rich in actives.
# Biological target: D(2) dopamine receptor (Homo sapiens) (UniProt P14416)
# Assay: HTS Assay for Allosteric Antagonists of the Human D2 Dopamine Receptor: Primary Screen for Antagonists; also: 0% is about no effect
# Settings: HEK293 TREx D2 cells, calcium flux, dopamine EC80; at 10 µM; hits give high values
# Summary of the method: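 Calcium flux kinetic readout in an inducible HEK293 TREx D2 line plated overnight at 30 C. After 180 s compound exposure, an EC80 dopamine challenge follows with another 180 s kinetic read to detect antagonism.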
# Chain of D(2) dopamine receptor (Homo sapiens) (P14416 whole entry, looked up): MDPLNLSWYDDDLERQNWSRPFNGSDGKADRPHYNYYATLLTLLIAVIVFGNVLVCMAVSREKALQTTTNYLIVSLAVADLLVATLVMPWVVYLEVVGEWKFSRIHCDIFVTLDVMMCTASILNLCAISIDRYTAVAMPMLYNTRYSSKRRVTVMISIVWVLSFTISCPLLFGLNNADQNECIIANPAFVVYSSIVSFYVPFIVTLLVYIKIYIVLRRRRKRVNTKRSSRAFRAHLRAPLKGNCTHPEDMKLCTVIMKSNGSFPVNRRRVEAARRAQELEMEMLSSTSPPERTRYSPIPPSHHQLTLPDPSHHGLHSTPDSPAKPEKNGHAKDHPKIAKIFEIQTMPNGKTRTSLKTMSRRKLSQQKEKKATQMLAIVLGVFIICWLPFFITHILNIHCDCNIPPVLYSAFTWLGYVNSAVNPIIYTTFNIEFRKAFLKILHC
row,SMILES,inhibition
1,COCCNc1nc(N)c([N+](=O)[O-])c(N2CCCCCC2)n1,-9.71% (inactive)
2,CC(=O)N1c2ccc(S(=O)(=O)NCCC(=O)N(C)C3CCCCC3)cc2CC1C (centres undefined),-4.33% (inactive)
3,CC(C)(C)C(=O)CSc1ccc(S(=O)(=O)N2CCCC2)cn1,5.12% (inactive)
4,CCCN(CC(=O)Nc1ccccc1C)C(=O)c1ccc2[nH]c3c(c2c1)CC(C)CC3 (centres undefined),-19.6% (inactive)
5,CCOc1ccc(NS(=O)(=O)c2ccc(Cl)c(C(=O)N(C)Cc3cccnc3)c2)cc1,10.8% (inactive)
6,CCOC(=O)c1cc(C)nc(S(C)(=O)=O)c1C#N,5.94% (inactive)
7,COc1ccc(C(=O)Nc2cc(C)ccc2NC(=O)COc2ccccc2)cc1,44.4% (active)
8,COc1ccc(CN2CC(C(=O)NCCN3CCN(c4ccccc4F)CC3)CC2=O)cc1 (centres undefined),78.4% (active)
9,O=C(Cn1c(N2CCN(C/C=C/c3ccccc3)CC2)nc2ccccc21)c1ccccc1,47.6% (active)
10,CCOc1ccc(NC(=O)COC(=O)C2CCC(=O)N2)c([N+](=O)[O-])c1 (centres undefined),-10.6% (inactive)
11,CCOCCn1[nH]c2ccccc2c1=O,9.72% (inactive)
12,O=C(CCCn1c(=O)[nH]c2cc(Cl)ccc2c1=O)NCCN1CCN(c2ccccc2)CC1,81.3% (active)
13,CCNC(=O)N1CCN(S(=O)(=O)c2ccc3c(c2)OCCCO3)CC1,11.7% (inactive)
14,CN(c1ccccc1)S(=O)(=O)c1cccc(NC(=O)Cc2ccc(Cl)cc2)c1,-11.8% (inactive)
15,Cc1cccc(NC(=O)CN2CCN(CC(=O)NCC3(N4CCCCC4)CCCCC3)CC2)c1C,6.75% (inactive)
16,CS(=O)(=O)N(CC(O)Cn1c2ccccc2c2ccccc21)c1cccc2ccccc12 (centres undefined),31.2% (active)
17,CC12CCC(=O)N1C(C(=O)NCCN1C(=O)S/C(=C\c3ccccc3F)C1=O)CS2 (centres undefined),-9.13% (inactive)
18,CCc1ccc(NC(=O)Cn2ncn3c(cc4ccccc43)c2=O)cc1,12.2% (inactive)
19,COc1ccc(F)cc1C(=O)COC(=O)c1n[nH]c(=O)c2ccccc12,-10.9% (inactive)
20,CC(C)(C)C(=O)CCN1C(=O)C2(OCCO2)c2ccccc21,-2.06% (inactive)

row,SMILES,inhibition
1,O=C(C[n+]1ccc2c(c1)nnn2-c1ccccc1)c1ccc(Cl)cc1,35.8% (active)
2,C=C(C)COc1ccc(-c2nc(N)ncc2-c2ccccc2OC)c(O)c1,-11.9% (inactive)
3,C=CCc1ccccc1OCC(O)CN1CCN(CCO)CC1 (centres undefined),-21.6% (inactive)
4,Cn1c(CC(=O)NNC(=O)c2ccccc2F)nc2ccccc21,-9.97% (inactive)
5,CCC(C(=O)N1CCN(S(=O)(=O)c2sc(C(=O)O)c(C)c2C(=O)O)CC1)c1ccccc1 (centres undefined),14.8% (inactive)
6,O=C(c1c(F)cccc1F)N1CCN(S(=O)(=O)c2ccc3c(c2)OCCO3)CC1,8.79% (inactive)
7,CCCc1cc(=O)[nH]c(SCC(=O)N2CCN(S(=O)(=O)c3ccc(C)cc3C)CC2)n1,40.9% (active)
8,Cc1ccc(NC(=O)CC2S/C(=N/N=C3\CCCc4ccccc43)NC2=O)cc1 (centres undefined),-3.76% (inactive)
9,CCCCNC(=O)Cn1nc(C)c(S(=O)(=O)N2CCOCC2)c1C,4.53% (inactive)
10,Cc1ccc(C)c(NC(=O)COC(=O)CSc2ccccc2)c1,-6.28% (inactive)
11,O=C(CN1CCN(c2ccc(F)cc2)CC1)Nc1ccccc1,-19.8% (inactive)
12,Cc1cc(F)ccc1NC(=S)NCCc1ccccc1,-0.203% (inactive)
13,COCCN(C(=O)CC1CCCCC1)c1c(N)n(CC(C)C)c(=O)[nH]c1=O,-47.9% (inactive)
14,N#Cc1ccc(CSc2ncccn2)cc1,-5.83% (inactive)
15,NS(=O)(=O)c1ccc(CNC(=O)c2cccc(S(=O)(=O)N3CCc4ccccc43)c2)cc1,41% (active)
16,O=C(CCc1ccc(S(=O)(=O)N2CCOCC2)cc1)Nc1ccc2ccccc2c1,-58.3% (inactive)
17,O=C(c1cccs1)N1CCN(Cc2ccc3c(c2)OCO3)CC1,86.6% (active)
18,Cc1ccccc1Nc1nc(N)nc(COC(=O)CCC(=O)c2ccc(F)cc2)n1,2.44% (inactive)
19,Cc1ccn2c(=O)nc(SCC(=O)NCc3ccc(F)cc3)nc2c1,17.8% (inactive)
20,COC(=O)Cc1cc(=O)n(-c2nc3ccccc3s2)[nH]1,36.2% (active)

row,SMILES,inhibition
1,CCN1CCCC1CNc1ncnc2c1[nH]c1ccc(F)cc12 (centres undefined),39.5% (active)
2,O=C(CCNS(=O)(=O)c1ccccc1C(F)(F)F)Nc1ccncc1,-6.21% (inactive)
3,COc1cccc(N2CCN(CC(=O)Nc3ccnn3C3CCCC3)CC2)c1,19.5% (inactive)
4,CCOc1ccc(NC(=O)CN(C)C(=O)CSc2ccccc2)cc1OCC,13.7% (inactive)
5,O=C(CN1CCN(C/C=C/c2ccccc2)CC1)Nc1ccc(F)cc1F,6.36% (inactive)
6,COc1ccccc1N1CCN(C(=O)c2ccc(Cl)c(S(=O)(=O)N3CCCC3)c2)CC1,-0.604% (inactive)
7,CCNC(=O)c1cccc(NC(=O)C2CC(=O)N(CCc3ccccc3)C2)c1 (centres undefined),-18% (inactive)
8,COc1ccc(C(=O)NCc2ccc(C)cc2)cc1S(=O)(=O)N1CCCC1,-8.88% (inactive)
9,CCOC(=O)Nc1ccc(NC(=O)OCC)cc1,38.8% (active)
10,OC(COc1ccc2c(c1)CCC2)CN1CCN(c2cccc(Cl)c2)CC1 (centres undefined),39.2% (active)
11,COc1ccc(-c2nc(N)ncc2-c2ccc(Cl)cc2)c(O)c1,-27.1% (inactive)
12,CCC(C)N(C(=O)Cn1nc(C)c([N+](=O)[O-])c1C)C1CCS(=O)(=O)C1 (centres undefined),15.9% (inactive)
13,O=C(C1CC(=O)N(c2ccc(Br)cc2)C1)N1CCCC1 (centres undefined),-3.05% (inactive)
14,O=C(CSCc1ccc(Cl)cc1)N1CCN(Cc2ccc3c(c2)OCO3)CC1,15.1% (inactive)
15,COc1ccc(/C=C(\NC(=O)c2ccc(OC)c(OC)c2)C(=O)NCCc2c[nH]c3ccccc23)cc1,-6.61% (inactive)
16,Cc1cc(OCCN2CCCC2)ccc1C(C)C,-8.05% (inactive)
17,CCc1ccc(OCC(O)CN2CCN(CCO)CC2)cc1 (centres undefined),-7.21% (inactive)
18,O=C(COC(=O)CNC(=O)C1CCCCC1)Nc1cccc(F)c1,-2.8% (inactive)
19,CC1CCCCC1NC(=O)NC(=O)COC(=O)C1=NN(c2ccccc2)C(=O)CC1 (centres undefined),-16.5% (inactive)
